Laboratory results taken from PubChem BioAssay AID1851 (National Center for Advancing Translational Sciences (NCATS), 2009).
Hit rate of the full screen: of about 16,000 compounds, about 4,000 (25%) were called active. Another 26% or so got no clear call; they are omitted. Not all results are given here. A number with no mark means an inactive call. The call rests on the fitted dose curve; in most records, active means well fitted curve in the direction sought with a large enough effect; inconclusive means small, poorly fitted or top-dose-only effect, or effect the other way; inactive means no such curve, though single readings can be large or run the other way.

These compounds were tested against Cytochrome P450 2C9 (Homo sapiens) (UniProt P11712) (assay: Cytochrome panel assay with activity outcomes). Conditions: recombinant CYP, pro-luciferin dealkylation, luminescence, p450-cyp2c9; series mostly up to 57.1 µM; activity, negative = inhibition: at the top concentration.
Cytochrome P450 2C9 (Homo sapiens), sequence (P11712 whole entry, looked up): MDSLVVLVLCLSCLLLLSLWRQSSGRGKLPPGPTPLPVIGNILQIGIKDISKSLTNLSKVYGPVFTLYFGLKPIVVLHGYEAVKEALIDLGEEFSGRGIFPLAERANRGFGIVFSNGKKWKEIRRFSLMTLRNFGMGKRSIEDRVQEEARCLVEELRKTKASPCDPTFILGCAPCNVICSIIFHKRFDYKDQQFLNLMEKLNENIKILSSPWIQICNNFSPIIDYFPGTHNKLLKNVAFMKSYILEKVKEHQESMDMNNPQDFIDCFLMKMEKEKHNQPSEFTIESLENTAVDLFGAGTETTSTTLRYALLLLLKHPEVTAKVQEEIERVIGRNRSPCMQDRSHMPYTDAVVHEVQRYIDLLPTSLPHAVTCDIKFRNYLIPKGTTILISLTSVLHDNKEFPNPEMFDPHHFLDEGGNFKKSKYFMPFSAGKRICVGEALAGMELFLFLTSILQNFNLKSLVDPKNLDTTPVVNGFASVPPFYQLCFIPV
On the % scale 0 is the no-effect control and ±100 the full control effect.

Structure (SMILES) | activity, negative = inhibition | AC50
CCCCC(=O)NC(Nc1cc(C)ccn1)(C(=O)OCC)C(F)(F)F (centres undefined) |  | 22.4 µM (active)
CC#CCCCC(=O)Nc1cc(OC)nc(OC)n1 |  | 11.2 µM (active)
Cc1ccc(S(=O)(=O)/N=C2/NC(=O)/C(=C/c3cccnc3)S2)cc1 |  | 0.0794 µM (active)
CN(c1ccc(C(=O)NCC2CCCO2)cc1)S(=O)(=O)c1ccccc1 (centres undefined) |  | 25.1 µM (active)
COC(=O)c1sc2ncccc2c1OCc1c(Cl)cccc1Cl |  | 1.78 µM (active)
CCN(CCO)C[C@H]1CCC[C@H]2CCCC[C@@H]21 | 1.06% [at 11.4 µM] | 
Cc1cc2nc([C@H](C)C(=O)c3ccc(Cl)cc3)c(=O)[nH]c2cc1C | -26.4% [at 11.4 µM] | 
CCC(c1nnnn1CC1CCCO1)N(CCN1CCOCC1)Cc1cc2cc(C)ccc2[nH]c1=O (centres undefined) | -10% | 
Cn1c(=O)c2[nH]c(CCCCC(=O)O)nc2n(C)c1=O | -3.07% [at 11.4 µM] | 
Cn1c(=O)cc(OCCCC(=O)Nc2cccnc2)c2ccccc21 | -3.72% | 
N[C@@H](Cc1cccc([N+](=O)[O-])c1)C(=O)O | 16.8% [at 11.4 µM] | 
O=[N+]([O-])c1ccc(N2CCN(CCOc3nonc3-c3ccccc3)CC2)c(Cl)c1 |  | 22.4 µM (active)
Oc1ccc2ccccc2c1/C=C\c1ccc2c(Br)cc(Br)c(O)c2n1 |  | 2.51 µM (active)
O=C(CCN1C(=O)C2C3C=CC(C3)C2C1=O)Nc1c(F)cccc1F (centres undefined) | -21.6% | 
Cc1ccc(N(C(C)C(=O)Nc2cc(Cl)ccc2Oc2ccccc2)S(C)(=O)=O)cc1 (centres undefined) |  | 6.31 µM (active)
Cn1c(=O)c2[nH]c(SCc3ccccn3)nc2n(C)c1=S |  | 3.16 µM (active)
CN1CCC2(CC1)CCN(S(=O)(=O)c1ccccc1)CC2 | 5.28% | 
C/C(=N\NC(=O)c1cccc(Br)c1)c1ccc(Br)cc1 | -20.4% | 
COc1cccc(-c2noc(Cn3nc(C)c([N+](=O)[O-])c3C)n2)c1 |  | 4.47 µM (active)
Cc1nnc(SCc2nc(N)nc(Nc3ccccc3)n2)s1 |  | 10 µM (active)

Structure (SMILES) | activity, negative = inhibition | AC50
CC1CC2(CCCCC2)N2C(=O)C(=O)c3cccc1c32 (centres undefined) |  | 5.01 µM (active)
Cc1cc(C)n2nc(-c3sccc3-n3cccc3)cc2n1 | -48.1% | 
Nc1nc(-c2ccc3ccccc3c2)cc(-c2cc(-c3ccc4ccccc4c3)nc(N)n2)n1 | 8.18% [at 11.4 µM] | 
Nc1[nH]c(=O)nc2c1ncn2[C@H]1O[C@@H](CO)[C@@H](O)[C@@H]1O | -0.314% [at 11.4 µM] | 
O=C1Nc2ccccc2Nc2ncccc21 | -14.8% | 
Cc1ccccc1-c1nc(N2CCNCC2)c2ccccc2n1 | 0.671% [at 2.29 µM] | 
Cn1cccc1C(=O)N1CCC2(CC1)CCN(c1ccncc1)CC2 | -17.9% | 
CCOC(=O)c1cc(-c2ccccc2)sc1NC(=O)C(C)(C)C | -29.5% | 
CCCCn1nnnc1SCC(=O)N1CCCC1 | -25.2% | 
Cc1ccccc1CSc1nccn1-c1ccccc1 |  | 7.08 µM (active)
COC(=O)N1CCC2(CC1)CN(C(=O)Nc1ccccc1)C2 |  | inactive
O=C(CSc1ccc(Cl)cc1)Nc1ccc(N2CCN(c3ccccc3)CC2)c(F)c1 | 5.76% | 
Cc1ccc(Sc2nc(-c3ccccc3)ccc2C#N)cc1 |  | 7.94 µM (active)
CC(=O)c1cc(C)ccc1OC(=O)CCN1C(=O)C2C3c4ccccc4C(c4ccccc43)C2C1=O (centres undefined) | -22.5% | 
CCOC(=O)c1sc(NC(=O)CSc2nc(C)cc(C)n2)c(C#N)c1C |  | 3.55 µM (active)
O=C1C2Sc3[nH]c(=O)sc3C(c3ccccc3)C2C(=O)N1c1ccccc1 (centres undefined) |  | 12.6 µM (active)
CCCC[C@@H]1C[C@H]1C(NC(=O)Cc1ccccc1)c1ccc(-c2ccccc2)cc1 (some centres undefined) | -22.7% | 
COc1ccc(CN(C(=O)Cc2cccs2)C(C(=O)NC2CCCC2)c2ccncc2)cc1 (centres undefined) |  | 5.01 µM (active)
CN(C)c1cc2c(Nc3ccc4c(cnn4Cc4ccccc4)c3)ncnc2cn1 |  | 12.6 µM (active)
O=C(c1ccco1)N(CCC(c1ccccc1)c1ccco1)Cc1ccco1 (centres undefined) |  | 2.24 µM (active)

Structure (SMILES) | activity, negative = inhibition | AC50
Clc1ccc2c(NC3CCC(N4CCCCC4)CC3)ccnc2c1 (centres undefined) | 10.6% [at 11.4 µM] | 
Cc1cc(NC(=O)CSc2nc3ccsc3c(=O)n2CCCCC(=O)O)no1 | -13.1% | 
Clc1ccccc1-c1nccc(NCCN2CCOCC2)n1 | 29.8% [at 2.29 µM] | 
Cn1nc(C(F)(F)F)c(/C=N/OCc2c(Cl)cccc2Cl)c1Cl |  | 1.58 µM (active)
CCCc1nnc(NC(=O)CCC(=O)N2CCN(c3ccccn3)CC2)s1 | -20.6% | 
CCCC/C=C/C(NC(=O)c1ccco1)c1ccccc1 (centres undefined) |  | 15.8 µM (active)
CS(=O)(=O)Nc1cccc(-c2nccc(Nc3ccc(F)cc3)n2)c1 | 18.7% [at 2.29 µM] | 
CC(C)(C[C@@]1(C)NC(=O)NC1=O)OCc1ccccc1 | 9.56% [at 11.4 µM] | 
CCC(C)NC(=O)C1CCN(C(=O)c2ccccc2)CC1 (centres undefined) | -9.04% | 
CO/N=C1/c2cc(OC)ccc2O[C@@H](c2cccc(OC)c2)[C@H]1O | -0.557% [at 11.4 µM] | 
CO[C@@H]1COC(=O)[C@H](CCSC)NC(=O)C/C=C\[C@@H](C)COC(=O)[C@@H]2CCCN2C(=O)C/C=C\[C@H]1C | 13.2% [at 11.4 µM] | 
c1cncc(CNc2ncncc2-c2cccnc2)c1 | 4.39% [at 2.29 µM] | 
CC(C)[C@@H](OCc1ccccc1)[C@H](C)/C=N\OC[C@@H](O)[C@@H]1O[C@@H]2OC(C)(C)O[C@@H]2[C@H]1O | -22.1% [at 11.4 µM] | 
Clc1ccccc1NN(Cc1ccccn1)c1ccccc1Cl | -64.2% [at 11.4 µM] | 
O=C(Cc1ccccc1)N/N=C/c1ccccc1OCc1ccc(Cl)cc1 |  | 7.94 µM (active)
COc1ccc2c(c1)nc(SCC(=O)c1ccc(Br)s1)n2C |  | 15.8 µM (active)
O=S(Cc1ccc(Br)cc1)Cc1nnc(SCc2ccc(Cl)cc2)n1-c1ccccc1 (centres undefined) |  | 10 µM (active)
Clc1cccc(Nc2ncnc3ccc(Br)cc23)c1 |  | 14.1 µM (active)
CN(C)C(=O)c1ccc(-c2cc(N(C)Cc3ccco3)ncn2)cc1 | 0.869% [at 2.29 µM] | 
